Several values for one entry are separate records, joined by “and”; a condition that tells them apart may be missing. Identical values can stand only once. Out of some 3,300 compounds screened, about 55 (2%) were called active.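 Rule for the calls: active = growth inhibition above 90%, meaning viable cell count by imaging cut by more than 90% versus vehicle controls; inactive = growth inhibition below 90%.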 Only a selection was taken, and actives are over-represented in it overall. More than one record can exist for a structure, and the calls need not agree.

Consider 43 compounds from PubChem BioAssay AID771 (SRMLSC, 2007).

The nature of this experiment: HT29 colon tumor cell growth inhibition, primary screen, imaging, high content imaging, 48 h, CellTiter-Glo (AID 771).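 For condensed nuclei: condensed means Hoechst nuclear area under control median minus 1.5 SD.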 To be noted: HCS imaging cell count, at 10 µM, stronger effect = higher value; for condensed nuclei: measured here: percent cells with condensed nuclei. In general terms: Cellular ATP, detected with luciferase, serves as a proxy for viable cell number.
[1] abbreviates: measured here: ATP CellTiter-Glo viability inhibition.

With `CCN(CC)CCOC(=O)C1(c2ccc(OC)c(OC)c2)CCCC1`, the growth inhibition was -76.7% (inactive) and the condensed nuclei is 1.64%. Under setting [1], the growth inhibition is -5.14%.
For the compound `OCCN1CCN(CCCN2c3ccccc3Sc3ccc(C(F)(F)F)cc32)CC1`, the growth inhibition was 99.7% (active) and the condensed nuclei was 57%.
The like results for `OC(CCN1CCCCC1)(c1ccccc1)C1CCCCC1` (stereo not drawn) were, in that order, 6.78% (inactive) and 4.4%.
The like results for `CCCSc1ccc2nc(NC(=O)OC)[nH]c2c1` were, in that order, 90.4% (active) and 33.3%.
In the same order, the values of `CN(C)CCCN1c2ccccc2CCc2ccccc21` are -27.8% (inactive) and 2.51%.
In the case of `C=CCn1c(-c2ccccc2)n[nH]c1=S`, the growth inhibition was -21.6% (inactive) and the condensed nuclei was determined as 2.91%. For the same compound, under setting [1], the growth inhibition is -24.2%.
Take `CCOc1ccc(C2C(C#N)=C(N)SC(N)=C2C#N)cc1OC`: the growth inhibition is 25.3% (inactive) and the condensed nuclei came out at 0.7%. The growth inhibition under setting [1] is 1.94%.
The like results for `O=C(CCN1CCc2ccccc2CC1)c1ccc2c(c1)OCCO2` were, in that order, 18.3% (inactive), 1.32% and 14.1%.
For the compound `C(=N\n1cnnc1)/c1cccc(Oc2ccccc2)c1`, the growth inhibition was -29.2% (inactive) and the condensed nuclei was 2.95%. Also, the growth inhibition under setting [1] was -4.38%.
In the same order, the values of `CCOc1ccc(-c2nnc3sc(COc4ccccc4)nn23)cc1` are 41.5% (inactive), 2.51% and -17%.
The like results for `N#CC1=C(N)NC(SCc2ccc(F)cc2)=C(C#N)C12CCCCC2` were, in that order, 95.4% (active), 27.3% and 69.3%.
As for `CC(C)C1Cc2c(C#N)c(N)sc(=S)c2CO1` (stereo not drawn), the growth inhibition was -17.8% (inactive) and the condensed nuclei came to 3.02%. In addition, the growth inhibition under setting [1] was -10.1%.
The like results for `c1ccc(CN2CCN(c3ncnc4c3[nH]c3ccccc34)CC2)cc1` were, in that order, 89.4% (inactive), 10.8% and 57.3%.
With `Fc1ccccc1-c1nc(NCCCN2CCOCC2)c2ccccc2n1`, the growth inhibition was 40% (inactive) and the condensed nuclei came to 7.24%. Moreover, under setting [1], the growth inhibition is 34.1%.
In the same order, the values of `Cc1[nH]c2ccc3c(ncn3CCC#N)c2c1C` are 3.78% (inactive), 1.79% and 2.93%.
On to `CCOC(=O)c1[nH]c2ccc(OC)cc2c1NC(=O)CCN1CCc2ccccc2C1`, for which the growth inhibition is 24.3% (inactive) and the condensed nuclei is 9.73%. Also, the growth inhibition under setting [1] is 4.08%.
With `CN(C)CCC=C1c2ccccc2CCc2ccccc21`, the growth inhibition is 28.2% (inactive) and the condensed nuclei is 6.45%.
Turning to `COc1ccccc1-n1c(=O)c2c3c(sc2n2c(SC(C)C)nnc12)CCC3`, the growth inhibition is -4.74% (inactive) and the condensed nuclei is 3.08%. For the same compound, under setting [1], the growth inhibition was -1.5%.
Regarding `CNCCCC1c2ccccc2C=Cc2ccccc21`, the growth inhibition is 98% (active) and the condensed nuclei is 25%.
For the compound `Clc1ccc(-n2ncc3c(NCc4ccccn4)ncnc32)cc1`, the growth inhibition was 38.1% (inactive) and the condensed nuclei was 3.3%. Moreover, the growth inhibition under setting [1] was found to be 0.14%.
In the same order, the values of `CCCCOC(=O)CSC1=C(C#N)C(c2ccc3c(c2)OCO3)CC(=O)N1` (stereo not drawn) are -15.7% (inactive), 2.23% and -8.71%.
In the case of `CC(NCCC(c1ccccc1)c1ccccc1)c1ccccc1` (stereo not drawn), the growth inhibition was 95.3% (active) and the condensed nuclei came out at 28.3%.
The like results for `CNCCCC12CCC(c3ccccc31)c1ccccc12` were, in that order, 95% (active) and 18.3%.
For the compound `CC(NCCc1ccc(O)cc1)C(O)c1ccc(O)cc1` (stereo not drawn), the growth inhibition was -16.3% (inactive) and the condensed nuclei was found to be 2.5%.
For the compound `COc1ccc([C@@H]2Sc3ccccc3N(CCN(C)C)C(=O)[C@@H]2OC(C)=O)cc1`, the growth inhibition was -4.52% (inactive) and the condensed nuclei was 2.39%.
The like results for `CNCCCN1c2ccccc2CCc2ccccc21` were, in that order, 95.8% (active) and 13.8%.
In the same order, the values of `C[C@]12CC[C@@H]3c4ccc(O)cc4CC[C@H]3[C@@H]1CC[C@@H]2OC(=O)CCC(=O)O` are -33.9% (inactive) and 0.84%.
Consider `CN(C)CC(O)COc1ccc(C(C)(C)c2ccc(OCC(O)CN(C)C)cc2)cc1` (stereo not drawn), for which the growth inhibition was 99.1% (active) and the condensed nuclei was 29.1%. Also, under setting [1], the growth inhibition turned out to be 95.7%.
In the same order, the values of `CCOC(=O)c1c(-c2cccs2)csc1NC(=O)CCCC(=O)O` are 5.6% (inactive), 1.96% and 4.31%.
The like results for `Fc1ccc2[nH]c3c(N4CCN(Cc5ccc6c(c5)OCO6)CC4)ncnc3c2c1` were, in that order, 97.9% (active), 29% and 92.8%.
In the same order, the values of `CC1(C)Cc2c(C#N)c(SCC(=O)c3ccccc3)nc(N3CCOCC3)c2CS1` are 83.5% (inactive), 17.6% and 76.7%.
Regarding `COC(=O)c1ccccc1OCc1cccc(C)n1`, the growth inhibition is 39.5% (inactive) and the condensed nuclei was 0.9%. Further, the growth inhibition under setting [1] was 2.81%.
In the same order, the values of `O=c1c(C=NCCCn2ccnc2)c(-c2ccccc2)[nH]n1-c1nc2ccccc2s1` are 1.39% (inactive), 3.29% and 1.73%.
In the same order, the values of `C=CCn1c(N)c(C(=O)OC(C)(C)C)c2nc3ccccc3nc21` are 56.4% (inactive), 2.73% and 24.8%.
Take `CC(C)CNC(=O)c1c(N)n(/N=C/c2ccccn2)c2nc3ccccc3nc12`: the growth inhibition was -40% (inactive) and the condensed nuclei was 2.54%. Further, under setting [1], the growth inhibition is -5.64%.
For the compound `CCCCC(=O)NC(Nc1ccc(C)cn1)(C(=O)OCC)C(F)(F)F` (stereo not drawn), the growth inhibition is -56.4% (inactive) and the condensed nuclei worked out at 2.76%. Under setting [1], the growth inhibition is -18.7%.
The like results for `C=CCNc1nc(N2CCCCC2)c(C#N)c2c1CN(Cc1ccccc1)CC2` were, in that order, 71.7% (inactive), 2.73% and 37%.
For the compound `CCCCOc1cc(C(=O)NCCN(CC)CC)c2ccccc2n1`, the growth inhibition is 2.54% (inactive) and 97.2% (active); the condensed nuclei was 0.87% and 22.7%.
With `CC(C)(C)c1ccc(C(O)CCCN2CCC(C(O)(c3ccccc3)c3ccccc3)CC2)cc1` (stereo not drawn), the growth inhibition is 98.2% (active) and the condensed nuclei came to 36.3%.
In the same order, the values of `CC(CN1c2ccccc2Sc2ccccc21)N(C)C` (stereo not drawn) are 65.5% (inactive) and 6.11%.
The like results for `CN1CCN(CCCN2c3ccccc3Sc3ccc(Cl)cc32)CC1` were, in that order, -16.4% (inactive) and 1.86%.
As to `Cc1occc1C(=O)OCC(=O)Nc1ccc(F)cc1`, the growth inhibition is 41.9% (inactive) and the condensed nuclei came out at 4.91%. For the same compound, the growth inhibition under setting [1] was found to be 18.1%.
As for `COc1ccccc1N1CCN(C2CCN(C(=O)c3cccs3)CC2)CC1`, the growth inhibition is 32% (inactive) and the condensed nuclei stood at 4.31%. Further, under setting [1], the growth inhibition was determined as 11.2%.
